Consider 57 molecules from PubChem BioAssay AID588689 (Southern Research Specialized Biocontainment Screening …, 2011).

What is called inhibition is the change of the read-out against control, counted positive when it falls.

For this test, the target named is Genome polyprotein (Dengue virus type 2 (strain 16681-PDK53)) (UniProt P29991). The test is described as follows: Dengue-2 NS5 methyltransferase inhibitors, primary screen, biochemical, confirmation dose response (AID 588689). As to conditions: Dengue-2 NS5 methyltransferase capping enzyme assay, at 25 µM, stronger effect = higher value.
Where [1] appears, read: measured here: pilot screen replicate inhibition.

Where “and” joins values, the source holds several entries; their conditions need not be identical. Equal entries are not always repeated. The whole screen tested about 340,000 compounds, of which about 1,000 (0.29%) were called active. Cut-off read from the data, not from the text of the source: inconclusive = inhibition above about 29% without an active follow-up result; inactive = below that. These entries were drawn from the full list. Entries with a potency or affinity are not part of this list.

Chain of Genome polyprotein (Dengue virus type 2 (strain 16681-PDK53)) (P29991 whole entry, looked up): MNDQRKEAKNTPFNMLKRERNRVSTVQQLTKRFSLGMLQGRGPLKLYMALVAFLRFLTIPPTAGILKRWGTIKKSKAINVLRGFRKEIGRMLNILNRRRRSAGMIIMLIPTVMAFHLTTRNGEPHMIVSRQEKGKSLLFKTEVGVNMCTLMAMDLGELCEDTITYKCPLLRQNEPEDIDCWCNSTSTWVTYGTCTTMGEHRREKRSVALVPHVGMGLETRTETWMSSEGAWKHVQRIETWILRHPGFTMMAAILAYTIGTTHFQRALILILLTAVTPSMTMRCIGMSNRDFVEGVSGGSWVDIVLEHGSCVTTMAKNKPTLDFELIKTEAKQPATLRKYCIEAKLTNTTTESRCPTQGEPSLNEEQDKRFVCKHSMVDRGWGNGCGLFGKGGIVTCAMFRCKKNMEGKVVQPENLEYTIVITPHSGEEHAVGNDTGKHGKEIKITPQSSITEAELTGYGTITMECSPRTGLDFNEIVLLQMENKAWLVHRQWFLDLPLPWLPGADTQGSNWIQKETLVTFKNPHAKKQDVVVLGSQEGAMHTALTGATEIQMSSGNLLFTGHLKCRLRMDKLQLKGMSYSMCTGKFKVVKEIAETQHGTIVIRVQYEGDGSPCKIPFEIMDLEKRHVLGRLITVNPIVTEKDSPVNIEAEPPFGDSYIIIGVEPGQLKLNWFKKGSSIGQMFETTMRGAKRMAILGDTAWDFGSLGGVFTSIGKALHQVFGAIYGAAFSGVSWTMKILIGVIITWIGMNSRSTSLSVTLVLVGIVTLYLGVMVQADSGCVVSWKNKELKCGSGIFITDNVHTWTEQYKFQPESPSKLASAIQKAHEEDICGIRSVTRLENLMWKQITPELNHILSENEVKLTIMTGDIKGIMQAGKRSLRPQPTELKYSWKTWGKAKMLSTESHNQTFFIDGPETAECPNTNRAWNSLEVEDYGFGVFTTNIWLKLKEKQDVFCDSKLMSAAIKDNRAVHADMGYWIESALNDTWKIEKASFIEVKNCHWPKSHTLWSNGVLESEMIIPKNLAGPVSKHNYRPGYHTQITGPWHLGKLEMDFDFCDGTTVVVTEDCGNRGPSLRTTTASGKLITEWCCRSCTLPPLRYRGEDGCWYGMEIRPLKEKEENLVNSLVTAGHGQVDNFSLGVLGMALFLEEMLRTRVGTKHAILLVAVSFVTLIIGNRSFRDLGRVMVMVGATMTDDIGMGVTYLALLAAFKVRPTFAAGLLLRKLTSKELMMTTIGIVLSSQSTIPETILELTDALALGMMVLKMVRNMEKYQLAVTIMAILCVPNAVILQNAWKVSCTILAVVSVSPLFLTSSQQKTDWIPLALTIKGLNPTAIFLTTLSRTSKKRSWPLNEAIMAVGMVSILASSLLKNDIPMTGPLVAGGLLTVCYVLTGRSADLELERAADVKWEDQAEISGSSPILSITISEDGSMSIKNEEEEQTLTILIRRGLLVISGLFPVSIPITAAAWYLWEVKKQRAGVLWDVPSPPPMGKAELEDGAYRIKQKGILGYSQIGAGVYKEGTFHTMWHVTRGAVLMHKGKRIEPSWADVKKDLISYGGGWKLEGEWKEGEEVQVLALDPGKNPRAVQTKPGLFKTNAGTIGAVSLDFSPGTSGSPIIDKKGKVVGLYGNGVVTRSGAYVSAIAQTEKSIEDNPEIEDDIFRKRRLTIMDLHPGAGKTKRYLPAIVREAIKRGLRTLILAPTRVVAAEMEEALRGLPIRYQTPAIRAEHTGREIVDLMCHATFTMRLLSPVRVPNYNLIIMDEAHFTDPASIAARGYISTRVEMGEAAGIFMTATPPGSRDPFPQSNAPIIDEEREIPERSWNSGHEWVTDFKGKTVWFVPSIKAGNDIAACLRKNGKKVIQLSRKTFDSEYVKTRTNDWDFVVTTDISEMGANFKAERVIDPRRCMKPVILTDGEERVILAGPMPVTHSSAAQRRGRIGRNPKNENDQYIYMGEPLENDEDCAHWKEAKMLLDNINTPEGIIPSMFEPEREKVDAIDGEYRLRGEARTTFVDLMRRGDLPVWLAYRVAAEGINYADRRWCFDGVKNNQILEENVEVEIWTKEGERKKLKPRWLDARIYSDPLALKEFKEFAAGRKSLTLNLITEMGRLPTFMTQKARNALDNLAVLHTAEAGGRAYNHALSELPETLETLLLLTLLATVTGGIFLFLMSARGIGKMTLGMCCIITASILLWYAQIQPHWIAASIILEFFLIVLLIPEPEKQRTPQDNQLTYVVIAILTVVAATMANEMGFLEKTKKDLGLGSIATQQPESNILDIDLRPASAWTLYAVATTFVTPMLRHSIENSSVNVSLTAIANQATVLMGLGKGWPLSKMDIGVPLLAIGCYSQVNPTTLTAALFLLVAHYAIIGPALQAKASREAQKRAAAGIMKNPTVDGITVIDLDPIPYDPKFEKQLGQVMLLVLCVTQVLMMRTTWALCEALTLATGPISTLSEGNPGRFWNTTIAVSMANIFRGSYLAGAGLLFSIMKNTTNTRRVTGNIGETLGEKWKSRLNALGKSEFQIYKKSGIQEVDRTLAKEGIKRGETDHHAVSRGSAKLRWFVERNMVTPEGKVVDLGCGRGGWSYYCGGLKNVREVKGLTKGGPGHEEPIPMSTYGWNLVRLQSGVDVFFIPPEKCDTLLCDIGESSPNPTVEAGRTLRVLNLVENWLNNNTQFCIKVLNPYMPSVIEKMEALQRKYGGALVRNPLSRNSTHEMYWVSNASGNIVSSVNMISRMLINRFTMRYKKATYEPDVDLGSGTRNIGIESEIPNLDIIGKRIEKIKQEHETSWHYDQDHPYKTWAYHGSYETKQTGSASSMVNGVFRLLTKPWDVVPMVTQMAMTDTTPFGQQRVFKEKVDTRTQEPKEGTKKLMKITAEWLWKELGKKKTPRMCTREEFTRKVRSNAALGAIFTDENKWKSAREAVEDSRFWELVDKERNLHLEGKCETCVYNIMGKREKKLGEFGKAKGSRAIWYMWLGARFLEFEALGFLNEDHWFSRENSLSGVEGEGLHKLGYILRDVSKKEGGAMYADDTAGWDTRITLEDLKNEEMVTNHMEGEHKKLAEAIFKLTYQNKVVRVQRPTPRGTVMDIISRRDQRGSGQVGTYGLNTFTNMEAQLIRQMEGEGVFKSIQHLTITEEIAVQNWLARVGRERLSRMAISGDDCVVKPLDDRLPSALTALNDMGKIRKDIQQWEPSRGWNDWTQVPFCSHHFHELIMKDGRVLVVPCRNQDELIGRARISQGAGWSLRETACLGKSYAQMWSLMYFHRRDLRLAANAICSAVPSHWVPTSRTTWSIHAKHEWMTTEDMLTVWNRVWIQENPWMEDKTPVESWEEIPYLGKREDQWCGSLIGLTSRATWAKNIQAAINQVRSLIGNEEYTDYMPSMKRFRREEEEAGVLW

As for `NS(=O)(=O)c1ccc(NC(=O)Cc2cccs2)cc1`, the inhibition is 0% (inactive). For `O=c1[nH]c2cc([N+](=O)[O-])cc(Cl)c2c2ccccc12`, the inhibition is 5.75% (inactive). Still for that read-out and setting: the same measure for `CNC(=O)CN1C(=O)NC2(CCc3ccccc3C2)C1=O` (centres undefined): 0.74% (inactive); for `COCC(C)n1c(SCC(=O)NC(=O)Cc2ccccc2)nc2ccccc2c1=O` (centres undefined): 1.46% (inactive). Still for that read-out and setting: the result for `CSc1nsc(SCC(=O)Nc2ccc(Cl)c(C(=O)O)c2)n1` reads 8.31% (inactive); that for `O=C(CSc1n[nH]c(-c2ccncc2)n1)Nc1ccc(Cl)c(C(=O)O)c1`, 0.89% (inactive). Regarding `O=C(Cn1cnc([N+](=O)[O-])n1)N/N=C/c1cc(Cl)ccc1O`, the inhibition is -13.5% (inactive). Take `NS(=O)(=O)c1ccc(NS(=O)(=O)c2ccc(NC(=O)C3CC3)cc2)cc1`: the inhibition is 15.1% (inactive). Turning to `Cc1csc(SCC(=O)Nc2ccc(F)cc2Cl)n1`, the inhibition is -8.4% (inactive). For `O=C(Nc1ncccc1Cl)C(Sc1ccccc1)c1ccccc1` (centres undefined), the inhibition is -1.88% (inactive). Moreover, the inhibition under setting [1] is -5.46%. For the molecule `CNC(=O)Oc1ccc2c(c1)[C@]1(C)CCN(C)[C@@H]1N2C`, the inhibition is -1.49% (inactive) and -0.75% (inactive). As for `CNC(=O)Oc1ccc2c(c1)[C@]1(C)CCN(C)C1N2C` (some centres undefined), the inhibition is 0% (inactive). With `O=C(Nc1ccc(Cl)cc1)Nc1ccc2c(c1)N1CCN=C1S2`, the inhibition is -47.1% (inactive).

On to `COC(=O)c1ccccc1NC(=O)CSc1nccn1C`, for which the inhibition was 0.56% (inactive). Consider `COc1cc(-c2ccc3sc(-c4ccsc4)c(C#CCO)c3c2)cc(OC)c1OC`, for which the inhibition is 3.31% (inactive). Same read-out and setting: the same measure for `Cc1ccc(C2=C(O)C(=O)C(c3ccc(C)cc3)=C(O)C2=O)cc1`: 2.31% (inactive). On to `Cc1ccc(C2=C(O)c3ccccc3C(=O)C2=O)cc1`, for which the inhibition was 10.5% (inactive). Still for that read-out and setting: the same measure for `COc1ccc([N+](=O)[O-])cc1-c1[nH]c(-c2ccc(C(=O)O)cc2)nc1-c1ccccc1`: -2.87% (inactive). The same measure, in the same setting: the same measure for `CC(=O)Nc1ccc(S(=O)(=O)Nc2c(C)nn(-c3ccccc3)c2C)cc1`: -3.38% (inactive); for `COc1cc(NC(=O)C2CCCCC2)c2ncccc2c1`: -4.93% (inactive).

Consider `COc1cc(NCc2ccccc2O)c2ncccc2c1`, for which the inhibition was -1.29% (inactive). Same read-out and setting: the result for `CCN(CCCNC(=O)CNC(=O)c1nn(-c2ccc(OC)cc2OC)c(=O)c2ccccc12)c1cccc(C)c1` reads -2.2% (inactive); that for `Cc1cccc(-n2ccnc2SCC(=O)Nc2cc(C)on2)c1`, -6.93% (inactive).

In the case of `COc1ccc2[nH]c3c(c2c1)CCN1C(=O)C(CC(=O)NC(C)(C)C)C[C@H](C(=O)N(C(C)C)C(C)C)[C@@]31C` (some centres undefined), the inhibition was -6.62% (inactive). Besides, the inhibition under setting [1] was -4.89%.

On to `Cc1cc(C)nc(SCC(=O)Nc2ccc(S(=O)(=O)Nc3cc(C)on3)cc2)n1`, for which the inhibition was -0.67% (inactive). As for `Cc1cc(NS(=O)(=O)c2ccc(NC(=O)CSc3nc4sc(C(=O)O)c(C)c4c(=O)[nH]3)cc2)no1`, the inhibition was 1.64% (inactive).

For the molecule `O=C1C(=O)N(C/C=C/c2ccccc2)c2ccccc21`, the inhibition was -12.9% (inactive). As for `N#CCCn1cc(/C=C2\NC(=S)N(c3ccccc3)C2=O)c(-c2ccc(F)cc2)n1`, the inhibition is -8.84% (inactive). For `CC1(C)CC(=O)C(=Cc2cn(-c3ccccc3)nc2-c2ccc(Cl)cc2)C(=O)C1`, the inhibition was -1.09% (inactive). On to `N#CCCn1cc(/C=N/O)c(-c2ccc(F)cc2)n1`, for which the inhibition is -2.03% (inactive).

As for `CC1=NN(c2ccccc2)C(=O)/C1=C\c1cn(CCC#N)nc1-c1ccc(Cl)cc1`, the inhibition was 5.39% (inactive).

`CC1(C)CC(=O)C(=Cc2cn(-c3ccccc3)nc2-c2ccccc2)C(=O)C1`: the inhibition is 27.8% (inactive). In the case of `CC1=NNC(=O)/C1=C\c1cn(-c2ccccc2)nc1-c1ccccc1`, the inhibition is 10.9% (inactive). On to `Cc1ccc(NC(=O)c2cc(-c3cc(Cl)ccc3O)n[nH]2)cc1C`, for which the inhibition was -6.12% (inactive). With `COc1cccc(N2CCN(C(=O)CNC(=O)c3sc4ccccc4c3Cl)CC2)c1`, the inhibition was -1.29% (inactive). For the molecule `O=C1CN(C(=O)COC(=O)c2ccccc2NCc2ccco2)c2ccccc2N1`, the inhibition is -4.76% (inactive). As to `CCOC(=O)c1c(C)[nH]c(C(=O)OCC(=O)N(CC(C)C)C2CCS(=O)(=O)C2)c1C` (centres undefined), the inhibition was 4.1% (inactive). Same read-out and setting: the result for `Cc1c(N(C)C(=O)c2ccccc2F)c(=O)n(-c2ccccc2)n1C` reads 2.15% (inactive). Turning to `COc1cccc(C(NC(=O)c2ccccc2F)NC(=O)c2ccccc2F)c1`, the inhibition is -5.64% (inactive). Take `CC(=NCCCNC1CCCCC1)C1=C(O)CC(C)(C)CC1=O`: the inhibition is 10.2% (inactive). With `O=C(NC1CCCc2ccccc21)C1CCN(c2c3c(nc4ncnn24)CCC3)CC1` (centres undefined), the inhibition was -6.95% (inactive).

Take `O=C(O)C(Cc1ccccc1)N1C(=O)c2ccccc2C1=O` (centres undefined): the inhibition was -1.57% (inactive). Regarding `O=C(O)C(Cc1ccccc1)N1C(=O)c2cccc3cccc(c23)C1=O` (centres undefined), the inhibition was -2.21% (inactive). Turning to `O=C(O)C(Cc1ccccc1)N1C(=O)CCC1=O` (centres undefined), the inhibition was -3.06% (inactive). As for `O=C(O)C(Cc1ccc(O)cc1)N1C(=O)c2c(Cl)c(Cl)c(Cl)c(Cl)c2C1=O` (centres undefined), the inhibition was 16.9% (inactive). With `Cc1cccc(C)c1NC(=O)C(c1ccc([N+](=O)[O-])cc1)N1CCCCC1` (centres undefined), the inhibition is -3.23% (inactive). As to `Cc1onc(-c2ccccc2Cl)c1C(=O)Nc1ccc(-c2nnc3n2CCCCC3)cc1`, the inhibition was 9.09% (inactive). As to `O=C(CNC(=O)c1cccs1)Nc1ccncc1`, the inhibition is 1.47% (inactive). Consider `Cc1cc(C(C)(C)C)oc1C(=O)N(CC(=O)NC1CCCC1)c1cccc(C(F)(F)F)c1`, for which the inhibition is -5.56% (inactive).

As to `Cc1[nH][nH]c(=O)c1C(c1cc(Br)ccc1O)c1c(C)[nH][nH]c1=O`, the inhibition was 0% (inactive).

Consider `CCOC(=O)c1[nH]c2ccccc2c1NC(C)=O`, for which the inhibition was 1.39% (inactive). On to `CCc1c(C(=O)O)[nH]c2ccc(Br)cc12`, for which the inhibition was 7.42% (inactive). For `O=C(CC(c1ccccc1)c1cc(Br)ccc1O)N1CCCC1` (centres undefined), the inhibition is -0.78% (inactive).

As to `CCOc1ccccc1NC(=O)CSCC(=O)Nc1ccccc1`, the inhibition is 0% (inactive). `CCOC(=O)N1CCN(CC(O)COCC2=CCC3CC2C3(C)C)CC1` (centres undefined): the inhibition is 6.09% (inactive).

Turning to `C[C@@H](C(=O)Nc1ccc2ccccc2c1)[C@H]1C[C@]1(C)[C@H](NC(=O)OCc1ccccc1)c1ccccc1`, the inhibition was 4.76% (inactive).

For `CCOC(=O)N1CCN(S(=O)(=O)N2CCCC(C(=O)NCc3ccccc3Cl)C2)CC1` (centres undefined), the inhibition is -6.21% (inactive).
